This note sets out measurements from PubChem BioAssay (NCATS).

Records with an inconclusive call do not appear. Unmarked numbers belong to inactive results. The source made the active and inactive calls. Calls follow the shape of the dose curve; as a rule, active = well fitted inhibition curve with a large enough effect; inconclusive = small, poorly fitted or top-dose-only effect; inactive = flat fitted curve, though single readings scatter.
% is scaled to controls: 0 for no effect and ±100 for the full control effect.

The target of the assay is Glutathione peroxidase 1 (Homo sapiens) (UniProt P07203). Description: Primary qHTS Assay for Inhibitors of Recombinant Selenoprotein Glutathione Peroxidase 1 (GPX1) (AID 1845191). Also: nearly all actives have a fitted effect of over 65% in size. The following applies: recombinant GPX1, GR-coupled NADPH fluorescence, 15 min; series mostly up to 48.8 µM; activity, negative = inhibition: at the top concentration. In short, it runs like this: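 GR-coupled assay: compounds preincubated 30 min at room temperature with GPX1, then reaction started with CHP; final 10 nM GPX1, 1 mM GSH, 0.5 mM CHP, 0.5 mM NADPH, 100 nM GR, 0.01% BSA, pH 7.5 Tris buffer. NADPH fluorescence (340/450 nm) read at 0 and 15 min.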
Glutathione peroxidase 1 (Homo sapiens), sequence (P07203 whole entry, looked up): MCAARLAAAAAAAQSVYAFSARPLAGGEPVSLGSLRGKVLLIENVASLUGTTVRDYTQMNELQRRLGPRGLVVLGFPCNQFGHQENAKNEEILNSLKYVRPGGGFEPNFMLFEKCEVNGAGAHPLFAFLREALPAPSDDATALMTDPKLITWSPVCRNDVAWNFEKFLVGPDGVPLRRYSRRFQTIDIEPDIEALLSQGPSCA
On the technique in general: In qHTS, concentration-response curves come from the screen itself.
As to `C=C1CCC2C(OC(=O)C2(O)COC(C)=O)C2C(=C)C(O)CC12` (stereo not drawn), the “outcome” value was “inactive [at 27.7 µM]”.
As for `C=C1CC[C@@H]2[C@](C)(CO[C@@H]3O[C@H](CO)[C@@H](O)[C@H](O)[C@H]3O)CCC[C@@]2(C)[C@@H]1CCC1=CCOC1=O`, the “activity, negative = inhibition” value is 0.8% [at 27.7 µM].
`COc1ccc2c(c1O)OC[C@H]1c3ccc(O)cc3O[C@@H]21`: the result was inactive.
On to `O=C(CCO[C@@H]1O[C@H](CO)[C@@H](O)[C@H](O)[C@H]1O)c1ccc(O)cc1`, for which the “activity, negative = inhibition” value was -12.4% [at 27.7 µM].
Still for that read-out and setting: to `O=C(OCC12OC1C=CC(OC(=O)c1ccccc1)C2O)c1ccccc1` (stereo not drawn) belongs -22.7% [at 27.7 µM].
On to `NC1CCC(N[C@@H]2C[C@H]2c2ccccc2)CC1` (stereo partly drawn), for which the Potency entry was “inactive”.
On to `COC1CC(=O)CCC(C)OC(=O)CC1O` (stereo not drawn), for which the result was inactive.
In the case of `CC(C)Nc1cc(-c2c[nH]c(C(=O)N[C@H](CO)c3cccc(Cl)c3)c2)c(Cl)cn1`, the Potency entry is “inactive”.
With `COC(=O)c1cc(CN2CCN(C(=N)N)CC2)cc(C(=O)N2CCN(C(=O)c3ccc(C(=N)N)cc3)CC2)c1`, the result was inactive.
Same read-out and setting: to `CC(=O)OC[C@]1(O)[C@H]2[C@H](OC(=O)CC(C)C)OC=C(CO[C@@H]3O[C@H](CO)[C@@H](O)[C@H](O)[C@H]3O)[C@H]2C[C@@H]1O` belongs “inactive [at 27.7 µM]”; to `COC(=O)C1=CO[C@@H](O[C@@H]2O[C@H](CO)[C@@H](O)[C@H](O)[C@H]2O)[C@@H]2[C@@](C)(O)[C@@H](O)C[C@]12O`, “inactive [at 27.7 µM]”.
Turning to `COc1ccc(/C=C/C(=O)O[C@@H]2[C@@H](OC(C)=O)[C@@H](OC(C)=O)[C@H](O[C@H]3[C@@H]4C=CO[C@@H](O[C@@H]5O[C@H](CO)[C@@H](O)[C@H](O)[C@H]5O)[C@@H]4[C@@]4(CO)O[C@@H]34)O[C@H]2C)cc1O`, the “activity, negative = inhibition” value is -3.68% [at 15.3 µM].
On the same count and under the same terms, to `CN1C(=O)N[C@@H](Cc2c[nH]c3c(Cl)cccc23)C1=O` belongs 0.915%.
In the case of `Cc1ccc(C(=O)Nc2ccc(Oc3cc4cnn(C)c4cc3-c3cn[nH]c3)c(F)c2)c(=O)n1-c1ccc(F)cc1`, the Potency entry was “inactive”.
`CC1(C(=O)O)CCCC2(C)C1CCC13CC(CCC21)C1(CO)OC31` (stereo not drawn): the “outcome” value was “inactive [at 27.7 µM]”.
On the same count and under the same terms, to `CC(C(=O)O)C1CCC2(C)C3C(=O)C=C4C(CCC(=O)C4(C)C)C3(C)CCC12C` (stereo not drawn) belongs “inactive [at 27.7 µM]”.
For `CC1CCC2C(C(=O)O)=CC3C(O)C(C)(C)CC123` (stereo not drawn), the “activity, negative = inhibition” value is -10.8%.
Consider `CC1CCC23COC(=O)C2=CC(O)CC3C1(C)CCC1=CC(=O)OC1O` (stereo not drawn), for which the “outcome” value was “inactive [at 27.7 µM]”.
The same measure, in the same setting: to `Cc1cc(C)cc(NC(=O)Cc2ccc(OC(C)(C)C(=O)O)cc2)c1` belongs “inactive”.
As to `CCC(=O)NS(=O)(=O)c1ccc(-c2c(-c3ccccc3)noc2C)cc1`, the Potency result is “inactive”.
With `C[C@@H]1O[C@@H](O[C@H]2[C@H](O)[C@@H](C(=O)O)O[C@@H](O[C@H]3CC[C@@]4(C)C(CC[C@]5(C)C4CC=C4C6CC(C)(C)CC[C@]6(C(=O)O)CC[C@]45C)C3(C)C)[C@@H]2O[C@@H]2O[C@H](CO)[C@@H](O)[C@H](O)[C@H]2O)[C@H](O)[C@H](O)[C@H]1O` (stereo partly drawn), the “outcome” value was “inactive [at 15.3 µM]”.
In the case of `CCc1c(CC(N)=O)c2cc(OCCCP(=O)(O)O)ccc2n1Cc1ccccc1`, the “activity, negative = inhibition” value is -14.8%.
Take `CCC(C)/C=C(C)/C=C/C1=CC2=C(Cl)C(=O)C(C)(OC(C)=O)C(=O)C2=CN1CCCC(=O)O` (stereo not drawn): the “outcome” value is “inactive [at 27.7 µM]”.
Consider `CC1(C)CCCC2(C)C(CO)C3CCC2C31` (stereo not drawn), for which the “activity, negative = inhibition” value was 2.99%.
Take `O=C(/C=C/c1ccc(O)cc1)O[C@H]1[C@@H]2C=CO[C@@H](O[C@@H]3O[C@H](CO)[C@@H](O)[C@H](O)[C@H]3O)[C@@H]2[C@@]2(CO)O[C@@H]12`: the “outcome” value is “inactive [at 27.7 µM]”.
Regarding `OC[C@H]1O[C@@H](Oc2ccc3c(c2)OC[C@H]2c4cc5c(cc4O[C@@H]32)OCO5)[C@H](O)[C@@H](O)[C@@H]1O`, the “outcome” value is “inactive [at 27.7 µM]”.
On the same count and under the same terms, to `CC1(C)CCC2(C(=O)OC3OC(COC4OC(CO)C(O)C(O)C4O)C(O)C(O)C3O)CCC3(C)C(=CCC4C5(C)CCC(O)C(C)(C(=O)O)C5CCC43C)C2C1O` (stereo not drawn) belongs “inactive [at 15.3 µM]”.
In the case of `c1ccc(Cc2ncc3c(n2)CCNCC3)cc1`, the “activity, negative = inhibition” value was -4.04%.
Still for that read-out and setting: to `Cc1cc(O)c(C(C)C)cc1O[C@@H]1O[C@H](CO)[C@@H](O)[C@H](O)[C@H]1O` belongs -4.02% [at 27.7 µM].
Take `O=c1ccn([C@@H]2O[C@H](CO)[C@@H](O)[C@H]2O)c(=O)[nH]1`: the result was inactive.
As to `CC1(C)O[C@]23C[C@H]1C[C@H](OC(=O)c1ccoc1)[C@]2(C)[C@@H](OC(=O)c1ccoc1)CCC3(C)O` (stereo partly drawn), the “activity, negative = inhibition” value is 4.62% [at 27.7 µM].
With `OC[C@H]1O[C@@H](OCCc2ccc(O)cc2)[C@H](O)[C@@H](O)[C@@H]1O`, the Potency entry is “inactive”.
In the case of `CC(NC(=O)CC(=O)O)c1nc2ccccc2c(=O)[nH]1` (stereo not drawn), the “activity, negative = inhibition” value was 0.288%.
On the same count and under the same terms, to `COC(=O)C1=C[C@@H](O)[C@@H](O)[C@H](O[C@@H]2O[C@H](COC(=O)/C=C/c3ccccc3)[C@@H](O)[C@H](O)[C@H]2O)C1` belongs -0.44% [at 27.7 µM]; to `NC(=O)c1ccc(OCC2NC(=O)C3CCCN3C2=O)cc1` (stereo not drawn), 0.0234%; to `CC1(O)CCC2C(C(=O)O)=COC(OC3OC(CO)C(O)C(O)C3OC(=O)/C=C/c3ccc(O)cc3)C21` (stereo not drawn), 1.23% [at 27.7 µM].
`CC1(C)CC[C@]2(C(=O)O[C@@H]3O[C@H](CO)[C@@H](O)[C@H](O)[C@H]3O)CC[C@]3(C)C(=CCC4[C@@]5(C)C[C@@H](O)[C@H](O)[C@@](C)(CO)C5CC[C@]43C)C2C1` (stereo partly drawn): the “outcome” value was “inactive [at 15.3 µM]”.
Turning to `OCC1=CC[C@@H]2C=CO[C@@H](O[C@@H]3O[C@H](CO)[C@@H](O)[C@H](O)[C@H]3O)[C@H]12`, the “activity, negative = inhibition” value is 0.645% [at 27.7 µM].
